Experimental findings from PubChem BioAssay (NCI) are described below.

The panel holds about 83,000 compounds, 20% with a hit somewhere; the sample as a whole holds those more often.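 Results are percent growth after 48 hours of single-concentration exposure. 100 means growth as in untreated cells, lower positive values show inhibition; negative values down to -100 show cell death.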 Unmarked numbers belong to inactive results. Calls of active or inactive are those of the source. Rule for the calls: active = growth percent below 10; inactive = the rest.

Some test systems named below: SR leukemia; RPMI-8226 leukemia; OVCAR-8 ovarian; OVCAR-5 ovarian; OVCAR-4 ovarian; SK-OV-3 ovarian; IGROV1 ovarian; OVCAR-3 ovarian; HS 578T breast; NCI/ADR-RES ovarian.
Assay in all cases: NCI-60 one-dose screen, 48 h (100 = growth as untreated, 0 = no growth, -100 = all killed)
What all share (settings): 10 µM unless noted

For `C#CC#CC#CC#CC#CC#CC#CC#CCC1OC[C@H](COC(=O)O[C@@H](C(=O)O[C@H]2C[C@@]3(O)[C@@H](OC(=O)c4ccccc4)[C@@H]4[C@]5(OC(C)=O)CO[C@@H]5C[C@H](O)[C@@]4(C)C(=O)[C@H](OC(C)=O)C(=C2C)C3(C)C)[C@@H](NC(=O)c2ccccc2)c2ccccc2)O1` (stereo not given in full), the growth in the assay on SR leukemia was 24.6%; in the assay with RPMI-8226 leukemia it was 15.4%; with OVCAR-8 ovarian, 31.4%; with OVCAR-5 ovarian it was 26%; with OVCAR-4 ovarian it was 57.5%; with SK-OV-3 ovarian it was 53.5%. Moreover, the growth in the assay on IGROV1 ovarian is 33.2%; in the assay on OVCAR-3 ovarian, 9.45% (active); with HS 578T breast it was 8.95% (active); with NCI/ADR-RES ovarian, 106%.

With `Oc1c(CN2CCCC2)cc(CSCc2ccccc2)c2cccnc12`, the growth is -7.76% (active) in the assay with SR leukemia; 7.56% (active) with RPMI-8226 leukemia; 7.91% (active) in the assay with OVCAR-8 ovarian; 41.8% with OVCAR-5 ovarian; -2.42% (active) in the assay with OVCAR-4 ovarian; -15.6% (active) in the assay with SK-OV-3 ovarian. For the same compound, the growth is -3.98% (active) in the assay with IGROV1 ovarian, 5.77% (active) in the assay with OVCAR-3 ovarian, 64.5% in the assay on HS 578T breast and -46.4% (active) in the assay with NCI/ADR-RES ovarian.

`CC(C)N1C(=O)/C(=c2\sc3n(c2=O)C2C(NN=3)N(C)C(=O)N2C)c2ccccc21` (stereo not given): the growth in the assay with SR leukemia is 23.3%; in the assay on RPMI-8226 leukemia, 94.5%; in the assay with OVCAR-8 ovarian, 79.6%; in the assay with OVCAR-5 ovarian, 84.6%; in the assay with OVCAR-4 ovarian, 85%; in the assay with SK-OV-3 ovarian, 76.3%. Besides, the growth in the assay with IGROV1 ovarian is 53.2%; in the assay on OVCAR-3 ovarian, 20.7%; with HS 578T breast, 41.7%; with NCI/ADR-RES ovarian, 51.5%.

As for `O=C(NNC(=O)c1nc2cc(F)ccc2n2cccc12)c1cnccn1`, the growth was 21.4% in the assay with SR leukemia; 41.3% in the assay on RPMI-8226 leukemia; 24.2% in the assay on OVCAR-8 ovarian; 68.3% in the assay with OVCAR-5 ovarian; 28.4% in the assay on OVCAR-4 ovarian; 42.1% with SK-OV-3 ovarian. For the same compound, the growth is 35.6% with IGROV1 ovarian, 30% in the assay with OVCAR-3 ovarian, 67.8% with HS 578T breast and 20.8% in the assay on NCI/ADR-RES ovarian.

With `COc1ccc2cc(-c3ccnc4c(N=Nc5ccc(Cl)cc5)c(N)nn34)ccc2c1`, the growth with SR leukemia is 95.2%; in the assay with RPMI-8226 leukemia it was 94.9%; with OVCAR-8 ovarian it was 93.9%; with OVCAR-5 ovarian it was 99.7%; in the assay on OVCAR-4 ovarian it was 116%; with SK-OV-3 ovarian, 93.7%. Besides, the growth is 102% with IGROV1 ovarian, 105% in the assay on OVCAR-3 ovarian, 92.9% in the assay on HS 578T breast and 94.5% with NCI/ADR-RES ovarian.

In the case of `O=C(Nc1ncc(Cc2ccccc2)s1)c1ccc2c(c1)OCCCO2`, the growth was 7.17% (active) in the assay on SR leukemia; 14.3% with RPMI-8226 leukemia; 44.9% in the assay on OVCAR-8 ovarian; 47.6% with OVCAR-5 ovarian; 52.3% in the assay on OVCAR-4 ovarian; 55.2% in the assay on SK-OV-3 ovarian. Moreover, the growth was 41.1% with IGROV1 ovarian, -10.5% (active) in the assay with OVCAR-3 ovarian, 49.7% in the assay on HS 578T breast and 9.35% (active) with NCI/ADR-RES ovarian.

`CCNc1ccc(-c2nc3ccccc3n3cccc23)cc1`: the growth was 76.4% with SR leukemia; 85.2% in the assay with RPMI-8226 leukemia; 80.9% in the assay with OVCAR-8 ovarian; 71% with OVCAR-5 ovarian; 72.7% in the assay with OVCAR-4 ovarian; 72.4% in the assay on SK-OV-3 ovarian. Moreover, the growth in the assay with IGROV1 ovarian was 64%; in the assay on OVCAR-3 ovarian, 78.7%; in the assay with HS 578T breast, 78.6%; in the assay with NCI/ADR-RES ovarian it was 80.6%.

On to `Oc1c(CN2CCOCC2)cc(COCc2ccccc2)c2cccnc12`, for which the growth with SR leukemia was 13.4%; with RPMI-8226 leukemia it was 29.1%; in the assay with OVCAR-8 ovarian, 14.5%; in the assay with OVCAR-5 ovarian, 37.8%; in the assay on OVCAR-4 ovarian it was 24.5%; in the assay on SK-OV-3 ovarian it was 9.56% (active). Besides, the growth is 16.2% in the assay with IGROV1 ovarian, 19.7% in the assay with OVCAR-3 ovarian, 68.4% with HS 578T breast and 7.42% (active) with NCI/ADR-RES ovarian.

In the case of `CSC1=Nc2c(c(C)c(-c3ccccc3)n2CCCC(=O)O)C2=NC(=O)C[C@H](C)N12`, the growth is 114% in the assay on SR leukemia; 93.6% in the assay on RPMI-8226 leukemia; 110% in the assay on OVCAR-8 ovarian; 107% with OVCAR-5 ovarian; 93% in the assay on OVCAR-4 ovarian; 130% in the assay on SK-OV-3 ovarian. For the same compound, the growth in the assay with IGROV1 ovarian is 97.5%; with OVCAR-3 ovarian, 119%; in the assay with HS 578T breast, 98.1%; with NCI/ADR-RES ovarian, 104%.

For `COc1ccc(C(=O)N2c3ccccc3Sc3ccccc32)c(C(F)(F)F)c1`, the growth in the assay with SR leukemia was 16.3%; in the assay on RPMI-8226 leukemia, 14.2%; in the assay on OVCAR-8 ovarian, 14.9%; in the assay with OVCAR-5 ovarian it was 44.6%; in the assay with OVCAR-4 ovarian it was 47.1%; in the assay on SK-OV-3 ovarian, 34.4%. Further, the growth in the assay on IGROV1 ovarian is 37.9%; with OVCAR-3 ovarian, -1.95% (active); in the assay on HS 578T breast, 24.3%; in the assay with NCI/ADR-RES ovarian, 2.91% (active).

Take `Cc1ccc(-c2nc(SCc3nc4cc(Cl)c(Cl)cc4[nH]3)[nH]c(=O)c2C#N)cc1`: the growth is 96.7% in the assay with SR leukemia; 115% in the assay on RPMI-8226 leukemia; 98.2% with OVCAR-8 ovarian; 101% in the assay with OVCAR-5 ovarian; 105% in the assay on OVCAR-4 ovarian; 96.2% in the assay with SK-OV-3 ovarian. Also, the growth in the assay on IGROV1 ovarian is 99.6%; in the assay on OVCAR-3 ovarian it was 99.9%; in the assay with HS 578T breast, 102%; with NCI/ADR-RES ovarian, 111%.

On to `CCOC(=O)c1c(C)nc2c(c1N)/C(=C/c1ccc(OC)cc1)C(=O)N2Cc1ccccc1`, for which the growth with SR leukemia was 22.1%; in the assay on RPMI-8226 leukemia it was 5.58% (active); in the assay with OVCAR-8 ovarian it was 50.4%; in the assay with OVCAR-5 ovarian, 126%; in the assay with OVCAR-4 ovarian, 51.5%; in the assay on SK-OV-3 ovarian, 90.5%. Further, the growth was 73.3% in the assay with IGROV1 ovarian, 41.7% in the assay with OVCAR-3 ovarian, 69.5% in the assay on HS 578T breast and 52.4% with NCI/ADR-RES ovarian.

For the compound `CC1(C)N=C(N)N=C(N)N1c1ccc(CCCCc2ccccc2)c(Cl)c1`, the growth was -8.35% (active) in the assay on SR leukemia; 4.29% (active) in the assay with RPMI-8226 leukemia; 26.1% in the assay with OVCAR-8 ovarian; 28.5% with OVCAR-5 ovarian; 20.6% with OVCAR-4 ovarian; 38.1% with SK-OV-3 ovarian. In addition, the growth is -24.4% (active) with IGROV1 ovarian, -10.6% (active) with OVCAR-3 ovarian, 36.4% in the assay with HS 578T breast and 54.8% with NCI/ADR-RES ovarian.
